Compound activity (PubChem)
This excerpt belongs to a sample that is enriched for hits.
Giardia killer: Giardia lamblia killing. Giardia lamblia trophozoite viability. activity change, % at 7.66 µM, hits read low. actives 0.15% (n = 340,000). AID 540267; in the data active means activity change below about -80%; inconclusive means between about -30% and that limit;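 further: parasites exposed to compound for two days anaerobically before the ATP read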
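Each well holds 100 Giardia trophozoites and compound. After two days (48 hrs) at 37 deg C in anaerobic conditions, ATP is quantified by luminescence.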
ERG Ets-DNA blk: inhibitors of human ERG Ets domain-DNA interaction; P11308; fluorescence polarization, His-ERG Ets domain / labelled DNA; Potency, µM (series often up to 76.9 µM), usual class: inhibitors; actives 0.028% (n = 370,000); active means well fitted inhibition curve with a large enough effect in the polarisation, with a control signal flat; inconclusive means small, poorly fitted or top-dose-only effect, or effect the other way, or a change in a side signal; inactive means no such curve, though single readings can be large or run the other way; the % refers to the polarisation;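 further: polarization taken with two DNA probes labelled with fluorescein and Texas red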
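His-tagged ERG Ets domain (1 uM in the protein solution; 300mM KCl, 50mM Tris-HCl, 1mM EDTA, 1mM DTT, pH 7.5) received compound, then a probe mix of 5 nM fluorescein-DNA and 100nM Texas-615-DNA. Fluorescence polarization was read for both dyes.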
VP16 counter: counter-screen for ROR gamma inhibitors: Gal4-VP16 reporter. Drosophila S2 Gal4-VP16 UAS-luciferase, luminescence, 20 h. Potency, µM (series often up to 53.6 µM), actives largely listed as inhibitors. actives 3.5% (n = 310,000). AID 2546;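 further: Gal4-VP16 expression switched on by copper sulfate through the metallothionein promoter; nearly all actives have a fitted effect of over 50% in size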
RORg inh: blocks mouse ROR gamma transcriptional activity | P51450 | Drosophila S2 Gal4-RORgamma UAS-luciferase reporter, 20 h | Potency, µM (top dose mostly 53.6 µM), most hits filed as inhibitors | actives 5.4% (n = 310,000); further: nearly all actives have a fitted effect of over 60% in size
Target sequence (P51450 whole entry, looked up, the tested form may be a part): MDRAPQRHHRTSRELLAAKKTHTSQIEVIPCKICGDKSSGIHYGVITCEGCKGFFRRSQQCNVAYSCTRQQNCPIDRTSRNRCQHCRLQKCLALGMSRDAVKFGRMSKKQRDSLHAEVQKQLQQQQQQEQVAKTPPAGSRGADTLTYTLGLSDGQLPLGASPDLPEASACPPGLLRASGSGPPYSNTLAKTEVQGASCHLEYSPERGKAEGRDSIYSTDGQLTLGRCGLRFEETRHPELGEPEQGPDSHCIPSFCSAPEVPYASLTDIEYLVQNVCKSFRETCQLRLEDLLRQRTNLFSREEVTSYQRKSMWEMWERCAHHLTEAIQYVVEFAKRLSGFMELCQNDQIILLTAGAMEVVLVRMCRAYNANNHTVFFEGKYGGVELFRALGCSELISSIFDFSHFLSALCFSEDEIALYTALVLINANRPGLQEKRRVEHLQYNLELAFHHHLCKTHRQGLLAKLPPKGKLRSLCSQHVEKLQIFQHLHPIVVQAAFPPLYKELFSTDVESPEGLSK
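Stable Schneider cell line, Gal4 DNA-binding domain fused to ROR gamma, UAS-luciferase. Cmpd 1 hr RT → CuSO4 700 uM final → 20 hr RT → luciferase reagent 10 min → luminescence.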
a7 integrin act: activates integrin-mediated alleviation for muscular dystrophy. Potency, µM (highest dose often 38.3 µM), actives largely listed as activators. alpha7betagal myoblasts, beta-gal FDG fluorescence, 48 h. actives 0.064% (n = 350,000). AID 624291; further: nearly all actives have a fitted effect of over 60% in size
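Alpha7betagal+/- myoblasts (passage 13) were plated 16-24 hr, then exposed to compounds (1:260 dilution of DMSO stock) for 48 hours at 37C. After MPER lysis, β-galactosidase reporter activity was read as FDG fluorescence (ex 480/em 540) after 30 minutes.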
Of the large screens only hits and unclear results are named; the others gave an inactive call. Unless noted, the call rests on the fitted dose curve; in most records, active means well fitted curve in the direction sought with a large enough effect; inconclusive means small, poorly fitted or top-dose-only effect, or another doubt; inactive means no such curve, though single readings can be large; an effect the other way counts as inactive or inconclusive.

CC(C)(C)c1ccc(CN(Cc2ccco2)Cc2nnnn2C2CCCC2)cc1	VP16 counter 2.82µM
CCCOc1ccc(NC(=O)c2c(-c3ccccc3)noc2C)cc1	none
CCOc1ccc(NC(=O)Cn2cnc3c(oc4ccccc43)c2=O)cc1	none (no result: Giardia killer, VP16 counter, RORg inh, a7 integrin act)
CCCCCC(O)c1ccc([C@H]2CCC(=O)[C@@H]2CCCCCCC(=O)O)cc1 (some centres undefined)	none (no result: Giardia killer, ERG Ets-DNA blk, a7 integrin act)
CCN(Cc1ccc(OC)cc1)c1ccc(-c2nc(-c3ccncc3)no2)cc1[N+](=O)[O-]	none (no result: Giardia killer, VP16 counter, RORg inh, a7 integrin act)
CCN(CC)c1ccc(-c2n[nH]c(=S)n2-c2ccccc2)cc1	RORg inh 1.58µM
Cc1cccc(N2CCN(C(=O)CN3CCOc4ccccc43)CC2C)c1 (centres undefined)	none
CC(C)(C)c1ccc(C(=O)OCC(=O)Nc2sc3c(c2C#N)CCC3)cc1	a7 integrin act 5µM
Cc1onc(-c2ccccc2Cl)c1C(=O)NC(=S)Nc1ccccc1F	VP16 counter inconclusive, RORg inh 5.01µM
COc1ccc(-c2cc(=O)c3c(O)c(OC)c(OC)c(OC)c3o2)cc1OC	none (no result: Giardia killer, ERG Ets-DNA blk, a7 integrin act)
CC(C)=CCc1c(O)cc2occ(-c3ccc4c(c3)OCO4)c(=O)c2c1O	VP16 counter 14.1µM, RORg inh inconclusive (no result: Giardia killer, ERG Ets-DNA blk, a7 integrin act)
O=C(Nc1nc2ccccc2[nH]1)c1ccc(Cl)c([N+](=O)[O-])c1	Giardia killer inconclusive, VP16 counter inconclusive, RORg inh 2.82µM
COc1cccc(CC(=O)NN2C(=O)NC3(CCCCC3)C2=O)c1	none (no result: VP16 counter, RORg inh)
COC(=O)C1=C(CN2CCCc3ccccc32)NC(=O)NC1c1ccc(F)cc1 (centres undefined)	VP16 counter inconclusive, RORg inh 1.41µM (no result: ERG Ets-DNA blk)
COc1cccc(/C=N/NC(=S)Nc2cccc(C(=O)O)c2)c1	RORg inh 10µM
Cc1cccc(NC(=S)NC(C)CCc2ccccc2)c1 (centres undefined)	VP16 counter 3.16µM, RORg inh 7.08µM
CCCCN(CC)C(=O)c1cc2c(=O)n3cccc(C)c3nc2n1C	none (no result: Giardia killer, VP16 counter, RORg inh, a7 integrin act)
O=C(NCCc1ccc(O)cc1)c1ccc(Cl)cc1	VP16 counter inconclusive, RORg inh 1.58µM
O=C1COc2ccc(S(=O)(=O)N3CCCC3)cc2N1	a7 integrin act inconclusive
COc1ccc(N(C(=O)CCl)C(C(=O)NCCc2ccccc2)c2cccs2)cc1 (centres undefined)	VP16 counter inconclusive, RORg inh 11.2µM (no result: ERG Ets-DNA blk)
OCCCNc1cc(-c2ccnc(Nc3cccc(Cl)c3)n2)ccn1	VP16 counter 1µM, RORg inh 1.78µM
CC(=O)c1c(C)[nH]c(C(=O)OCC(=O)Nc2ccc(C)cc2[N+](=O)[O-])c1C	VP16 counter inconclusive
CCC1=NN(C(=O)Cc2ccc([N+](=O)[O-])cc2)C(O)(C(C)(C)C)C1 (centres undefined)	RORg inh 8.9µM
O=C(CSc1nc2ccc(Cl)cc2[nH]1)Nc1ccc2c(c1)CCC2	VP16 counter inconclusive, RORg inh inconclusive
NC(=S)N/N=C/c1c[nH]c2ccc(OCc3ccccc3)cc12	VP16 counter 4.5µM, RORg inh 5µM
COc1ccccc1C(=O)Nc1ccc(C(=O)OCc2cc(=O)n3ccsc3n2)cc1	none (no result: Giardia killer, VP16 counter, RORg inh, a7 integrin act)
O=C(NC(=S)NCc1ccccc1)c1ccccc1[N+](=O)[O-]	VP16 counter 16µM, RORg inh 7.9µM
Oc1c(Cl)cc(Cl)cc1C=Nc1ccc2c(c1)OCCO2	RORg inh 14µM
Cc1cc(C(F)(F)F)nn1Cc1ccc(C(=O)NCc2ccco2)o1	VP16 counter inconclusive, RORg inh 10µM
Nc1nc(NCCc2ccccc2)c2[nH]cnc2n1	none (no result: ERG Ets-DNA blk, VP16 counter, RORg inh, a7 integrin act)
COc1ccc(NC(=O)c2cnc(C)cn2)c2ncccc12	VP16 counter 0.56µM, RORg inh 0.32µM (no result: Giardia killer, ERG Ets-DNA blk, a7 integrin act)
COc1cc(NC(=S)NC(=O)c2ccc(C(C)(C)C)cc2)ccc1NC(=O)c1cccs1	VP16 counter 3.55µM, RORg inh 3.16µM
CCC(c1nnc(SCC(=O)Nc2nnc(-c3ccccc3)o2)n1Cc1ccccc1)N(C)C (centres undefined)	VP16 counter inconclusive, RORg inh 8.91µM
NC(=S)N/N=C/c1ccccc1OC(=O)c1cc2ccccc2oc1=O	VP16 counter 7.1µM, RORg inh 7.1µM
C=CCN=c1scc(-c2ccccc2)n1/N=C/c1ccccn1	VP16 counter 10µM, RORg inh 5.01µM
COc1ccc(C(=O)Nc2nc3n(n2)C(c2ccc(Cl)cc2)C=C(c2ccccc2)N3)cc1OC (centres undefined)	none (no result: Giardia killer, VP16 counter, RORg inh, a7 integrin act)
